Assay results: PubChem BioAssay AID588855 (National Center for Advancing Translational Sciences (NCATS), 2011)
About 5,000 (1.2%) of roughly 410,000 compounds were called active. Another 13% or so got no clear call; they are omitted. Calls come from the whole dose curve; as a rule, active = well fitted inhibition curve with a large enough effect; inconclusive = small, poorly fitted or top-dose-only effect; inactive = no such curve, though single readings can be large or run the other way. For the sample, actives were picked, then their nearest neighbours and some compounds at random.

Assay: qHTS for Inhibitors of TGF-b; note: nearly all actives have a fitted effect of over 65% in size
Conditions: HepG2 CAGA-GFP TGF-b/SMAD3 reporter, GFP fluorescence, 18 h, TGF-beta stimulated, 500 pg/mL final; series mostly up to 46.1 µM
How it was run: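 Inhibition was scored as loss of TGF-beta-induced (500 pg/mL final, 18 hours, 37 degrees C) GFP in HEPG2 cells carrying a CAGA-GFP reporter, in DMEM with 1% FBS. Well GFP was summed per cell; Activity was normalised to unstimulated and stimulated DMSO wells, then concentration-response fitting.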
Potency is the fitted concentration of half-maximal effect.

Potency, inactive:
CCCCNC(=O)c1ccc2c(c1)NC(=O)C(C(C)C)N2 (stereo unspecified), CC(=O)c1nn(-c2ccc(OC(F)(F)F)cc2)nc1Nc1ccccc1, CC1(C(=O)Nc2cccc3c2CCCC3)CCN1C(=O)C1(c2ccccc2)CC1 (stereo unspecified), Cc1ccc(S(=O)(=O)c2nnn3c2nc(N2CCN(c4ccccc4F)CC2)c2cc(Cl)ccc23)cc1C, CO[C@H]1O[C@@H]2O[C@@]3(C)CC[C@@H]4[C@@H](C)CC[C@@H]([C@H]1C)[C@@]24OO3, COc1ccc(C(C(=O)NC2CCCCC2)N(C(=O)CCl)c2ccccc2Cl)cc1 (stereo unspecified), COc1c(Cl)cc(Cl)cc1C(=O)Nc1cccc2cccnc12, Cc1ccc(-n2nc(C)c3c(C)cc(=O)n(CC(=O)Nc4ccc(C(C)C)cc4)c32)cc1, CCOc1ccccc1NC(=O)Cn1c(=O)n(Cc2ccco2)c(=O)c2sc3ccccc3c21, COc1ccccc1OCCNC(=O)c1cc([N+](=O)[O-])cc([N+](=O)[O-])c1, CCn1c2ccccc2c2cc(CC(N)=O)ccc21, Oc1ccc(N2CCN(C(=S)NCc3ccccc3)CC2)cc1, Cc1cccc([C@@H]2[C@@H]3C(=O)N(Cc4ccccc4)C(=O)[C@@H]3[C@]3(C)C(=O)N(c4ccc(Br)cc4)C(=O)N23)c1, CCOC(=O)c1c(S(=O)(=O)N2CCCC(C(=O)NCc3cccc(C)c3)C2)c(C)n(C)c1C (stereo unspecified), Cc1cccc(C(=O)NC(=S)N(C)C2CCCCC2)c1, Cc1cccc(C)c1NC(=O)N1CC(C)OC(C)C1 (stereo unspecified), COc1ccc(SCc2cc(=O)c3ccc(C)c(C)c3[nH]2)cc1, CCCCN1C(=O)C(C)=C(C)C1OCCc1ccc(OC)c(OC)c1 (stereo unspecified), CC1CC(C)CN(CCOc2cccc3ccccc23)C1 (stereo unspecified), O=C(Nc1cccc2cccnc12)c1cccc2c(Br)cccc12

Potency, active:
COc1ccc2c(c1)Cc1sc(NC(=O)c3ccccc3Br)nc1-2 7.08 µM, CC(C)N1CCC(=NNc2ccc([N+](=O)[O-])cc2S(=O)(=O)N2CCOCC2)CC1 11.2 µM, N/C(=N\S(=O)(=O)c1cc(C(F)(F)F)cc(C(F)(F)F)c1)c1cccs1 12.6 µM, COc1ccc2nc(N3CCN(C(=O)c4ccc([N+](=O)[O-])o4)CC3)sc2c1 10 µM, CN(C)c1nc(=Nc2cccc(Cl)c2)ss1 0.282 µM, COc1ccc(CNC(=O)C[C@H]2C[C@H](C(=O)N3CCOCC3)[C@@]3(CCC4CCCC4)c4[nH]c5ccc(Cl)cc5c4CCN3C2=O)cc1OC 1.78 µM
